A selection: hits, their analogues and other compounds. The true share with any hit is near 8%.
HCMV inh – inhibitors of human cytomegalovirus | hit rate 4.5% among 410,000 | HFF cells, HCMV-luciferase reporter, 72 h; hits give low values | AID 1259415 | activity change, negative = inhibition, % at 57.5 µM; in the data active means activity change below about -60%; inconclusive means no clear call, values can overlap the other calls; inactive means above about -39%; further: on the % scale 0 is the no-effect control and ±100 the full control effect
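HFF cells seeded 16 h at 37C, treated with compounds, infected with luciferase-reporter HCMV at MOI 1 PFU/cell; luciferase read at 72 h post infection, normalized to buffer-only and Salinomycin controls.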
SARS PLpro yeast – SARS-CoV PLP inhibition in yeast; Potency, µM (titrated, usually from 32.9 µM), without a hit: at the highest dose activity, positive = growth rescue, actives largely listed as activators; S. cerevisiae expressing SARS-CoV PLpro, growth rescue; hit rate 0.19% among 330,000; AID 485353; calls by dose curve; further: potency means the concentration at half of the fitted maximal effect; 0% is about no effect; nearly all actives have a fitted effect of over 55% in size
FMDV antiviral – antivirals against foot and mouth disease virus | hit rate 1.2% among 410,000 | Potency, µM (top dose mostly 57.9 µM), inactives show at the top dose activity change, negative = inhibition, most hits filed as inhibitors | FMDV antiviral cell-based qHTS; calls by dose curve; tested in HEK293T cells; further: read-out not given here; potency means the concentration at half of the fitted maximal effect; on the % scale 0 is the no-effect control and ±100 the full control effect; nearly all actives have a fitted effect of over 45% in size
HCV inh – HCV inhibition | Huh7.5.1 HCVcc-Cre infection, luciferase reporter, 44 h | Potency, µM (titrated, usually from 41.8 µM), inactives show top-dose activity change, negative = inhibition, actives largely listed as inhibitors | hit rate 3.4% among 340,000 | AID 651820; active means well fitted inhibition curve with a large enough effect; inconclusive means small, poorly fitted or top-dose-only effect, or another doubt; inactive means no such curve, though single readings can be large or run the other way; further: potency means the concentration at half of the fitted maximal effect; on the % scale 0 is the no-effect control and ±100 the full control effect
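After 44 h co-culture of compound, cells and HCVcc-Cre (~0.5 moi), substrate is added for 15 min at room temperature and luciferase measured over 15 sec. Cells were seeded at 1,000/well and pre-cultured 4 h.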
Marburg entry inh – Marburg virus entry inhibition | Marburg virus pseudotyped entry inhibition, cell reporter | Potency, µM (top dose mostly 37.8 µM), without a hit: at the top dose activity change, negative = inhibition, actives largely listed as inhibitors | hit rate 1.8% among 300,000; calls by dose curve; tested in HEK293 cells; further: potency means the concentration at half of the fitted maximal effect; on the % scale 0 is the no-effect control and ±100 the full control effect
Lassa entry inh – inhibitors of Lassa virus binding or cell entry. Lassa virus pseudotype entry inhibition, cell reporter. Potency, µM (highest dose often 37.9 µM), inactives show at the top dose activity change, negative = inhibition, hits mostly inhibitors. hit rate 1.2% among 300,000; calls by dose curve; tested in HEK293 cells; further: potency means the concentration at half of the fitted maximal effect; on the % scale 0 is the no-effect control and ±100 the full control effect; nearly all actives have a fitted effect of over 50% in size
Starred values were filed as active, the others as inactive; ? = inconclusive; . = not tested or not shown; [ ] = dose if it differs, or a comment.

SMILES	HCMV inh	SARS PLpro yeast	FMDV antiviral	HCV inh	Marburg entry inh	Lassa entry inh
CCC(=O)Oc1ccc(C2Nc3ccccc3-c3nnc(SC)nc3O2)cc1 (centres undefined)	-5	.	-23%	.	-15%[46.1 µM]	-4%[46.1 µM]
Cc1ccc(C(=O)COC(=O)COc2ccccc2[N+](=O)[O-])s1	-101*	4%	-1%	30%	?	14%
Cc1ccc(CC(=O)Nc2ncc([N+](=O)[O-])s2)cc1	37	-3%	62%	-5%	.	.
COc1cc2c(cc1OC)[C@@H]1O[C@](CCCCN3C(=O)c4ccccc4C3=O)(C2)OC2=C1C(=O)c1ccccc1C2=O	.	.	.	.	-9%[14.2 µM]	.
COc1ccc(C(=O)SC2=NCCS2)cc1OC	58	0%	?	12%	6%	19%
COc1ccc(-c2nnc3sc(COc4ccccc4)nn23)cc1	6	-1%	15%	-13%	16%	-6%
CCN(C(=O)COC(=O)c1cc2ccccc2cc1OC)c1c(N)n(Cc2ccccc2)c(=O)[nH]c1=O	11	.	?	-18%	.	.
COC(=O)CNC(c1ccccc1Cl)c1cc(Br)ccc1NS(=O)(=O)c1ccc(C)cc1 (centres undefined)	-70*	-20%	-3%	?	?	?
COc1ccc(N2C(=O)C(=O)N(c3ccc(OC)cc3)P2(=O)N(CCCl)CCCl)cc1	-75*	.	-14%	9%	-2%[46.1 µM]	-1%[46.1 µM]
CC1(C)CC(=O)C(C2(O)C(=O)N(Cc3ccccc3)c3ccccc32)CO1 (centres undefined)	-16	18%	-9%	0%	?	?
CC(=O)Nc1ccccc1-c1nc(CNC(=O)c2ccc(C)cc2)c(C)o1	.	.	12%	.	.	.
Cc1ccc(N(CC(=O)NC2CC3CCC2C3)S(C)(=O)=O)cc1C (centres undefined)	17	-11%	-7%	13%	0%	?
CC(Oc1ccc(Cl)cc1Cl)c1ccnc2nc(N3CCOCC3)nn12 (centres undefined)	-77*	-2%	?	-23%	?	-6%[46.1 µM]
Cc1cc(N2CCOCC2)nc2ccc(NC(=S)N3CCCCC3C)cc12 (centres undefined)	?	-6%	30%	?	2.8µM*	?
COc1ccc(-c2cc(C(F)(F)F)nc(SCCC(=O)Nc3ccc(F)cc3F)n2)cc1	-27	.	-23%	.	-4%[46.1 µM]	-2%[46.1 µM]
C=CS(=O)(=O)c1ccc(Oc2ccc(S(=O)(=O)C=C)cc2)cc1	-102*	-86%	4µM*	?	?	6.5µM*
CC1C(NC(=O)/C(=N/OC(C)(C)C(=O)O)c2csc(N)n2)C(=O)N1S(=O)(=O)O (centres undefined)	.	.	-6%	.	.	.
CCOC(=O)c1c(NC(=O)CSc2ncnc3ccccc23)sc(C(C)=O)c1C	1	14%	25µM*	11µM*	-9%[46.1 µM]	3%
Cc1nn(-c2ccccc2)c(C)c1/C=N/NC(=O)CSc1nnc(SCc2ccc(Cl)cc2)s1	36	8%	?	14µM*	?	9.2µM*
COc1ccc(CNC(=O)CN(Cc2ccc(Cl)cc2)S(=O)(=O)c2ccccc2)cc1	-2	-6%	28µM*	-12%	?	?
O=[N+]([O-])c1c(Nc2ccccc2O)ccc2nonc12	-29	-7%	-30%	3%	25%[46.1 µM]	2%
Oc1ccc(Oc2ncc(Cl)cc2Cl)cc1	13	-8%	-5%	7%	-3%	1%
COc1ccccc1/C=C/C(=O)N1CCc2cc(OC)c(OC)cc2C1C (centres undefined)	-20	-1%	-7%	22µM*	?	?
Cn1c(=O)c(=O)n(C)c2cc(S(=O)(=O)Nc3ccc4c(c3)OCCO4)ccc21	-76*	-1%	40µM*	13%	9%	-1%
O=C1C2C3C=CC(O3)C2C(=O)N1N=Cc1ccc2c(c1)OCO2 (centres undefined)	7	.	13%	-2%	?	1%[46.1 µM]
SMILES	HCMV inh	SARS PLpro yeast	FMDV antiviral	HCV inh	Marburg entry inh	Lassa entry inh
CC1=C(N2CC2)C(=O)C(CO)=C(N2CC2)C1=O	-97*	.	0%	?	?	0.11µM*
Cc1cccc(Cn2c(SCC(=O)Nc3ccccc3)nc3c2c(=O)[nH]c(=O)n3C)c1	23	4%	-24%	25µM*	.	.
O=C(N/N=C\c1c(O)ccc2ccccc12)c1cncc(Br)c1	-100*	?	-19%	?	?	?
COc1ccc(N2CCC[C@@H]2/C=C/C(=O)OC(C)(C)C)cc1	24	.	.	.	.	.
Nc1cc(Cl)c2nonc2c1[N+](=O)[O-]	-95*	6%	8.9µM*	4.5µM*	?	?
COc1ccc(-c2c([C@H]3[C@@H]4C=CCC[C@@]4(C)C(=O)N3Cc3ccccc3)ccc3ccccc23)cc1OC	-60*	-11%	?	-13%[8.37 µM]	.	.
COc1ccccc1OCC(=O)NNC(=O)C1CCN(c2ncnc3sc(C)c(C)c23)CC1	-29	-11%	18µM*	11µM*	.	.
CCN(C(=O)CN1CCCCCC1)c1c(N)n(Cc2ccccc2)c(=O)[nH]c1=O	?	-1%	-11%	33%	9%	13%[46.1 µM]
CC(C)OC(=O)c1cc2c(ccn2C)n1CC(=O)N(Cc1ccccc1)c1ccccc1	?	5%	-21%	?	2.5µM*	3.2µM*
O=C(N/N=C/c1cccc2ccccc12)c1ccncc1	37	0%	17%	8%	.	.
Nc1ccn(C2OC(CO)C(O)C2F)c(=O)n1 (centres undefined)	-82*	.	-20%	.	.	.
Cc1ccc2[nH]c(CSc3nnc(NC(=O)c4ccccc4F)s3)cc(=O)c2c1	-11	.	?	.	.	0%[46.1 µM]
CCN(c1ccccc1)S(=O)(=O)c1ccc(Cl)c(NC(=O)CN2CCCCCC2)c1	?	0%	?	14µM*	?	?
COc1cc([C@@H]2C[C@H]3CN(c4ccccc4)C(=O)[C@]34CCCN24)cc(OC)c1OC	?	1%	-10%	-27%	.	.
CC(C)(C)OC(=O)NNC1CC(=O)N(c2ccccc2F)C1=O (centres undefined)	-71*	1%	-21%	3%	5%	12%
CCN(CC)CCN1C(=O)c2ccccc2NC1c1ccc(N(C)C)cc1 (centres undefined)	24	-17%	3.2µM*	12%	-6%[46.1 µM]	-21%
Cc1ccc(S(=O)(=O)c2c(C)nn(C(C)(C)C)c2OC(=O)c2ccc(Br)o2)cc1	-64*	-16%	?	?	?	11µM*
CCOc1ccc(OCC)c(NC(=O)CSc2nnnn2CC)c1	30	-9%	7%	?	?	-9%
CC(C)Cn1c(=O)c(C(=O)N/N=C/c2cccc(F)c2)c(O)c2ccccc21	?	-1%	-28%	20µM*	?	13%
CNC(=O)C(=O)NCCN1CCN(C(=O)c2ccc([N+](=O)[O-])cc2)CC1	33	1%	-9%	13%	-6%[46.1 µM]	-17%
CC(C)CCN1C(=O)c2ccccc2CC1(C)C(=O)NC1CCCCC1 (centres undefined)	-19	.	12%	.	-20%[46.1 µM]	.
